In the first test the target is Leukocyte tyrosine kinase receptor (Homo sapiens) (UniProt P29376). To be noted: at 1 µM.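 Also: each value is the mean inhibition of LTK.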
Chain of Tyrosine-protein kinase Lyn (Homo sapiens) (P07948 2-512 limits assumed): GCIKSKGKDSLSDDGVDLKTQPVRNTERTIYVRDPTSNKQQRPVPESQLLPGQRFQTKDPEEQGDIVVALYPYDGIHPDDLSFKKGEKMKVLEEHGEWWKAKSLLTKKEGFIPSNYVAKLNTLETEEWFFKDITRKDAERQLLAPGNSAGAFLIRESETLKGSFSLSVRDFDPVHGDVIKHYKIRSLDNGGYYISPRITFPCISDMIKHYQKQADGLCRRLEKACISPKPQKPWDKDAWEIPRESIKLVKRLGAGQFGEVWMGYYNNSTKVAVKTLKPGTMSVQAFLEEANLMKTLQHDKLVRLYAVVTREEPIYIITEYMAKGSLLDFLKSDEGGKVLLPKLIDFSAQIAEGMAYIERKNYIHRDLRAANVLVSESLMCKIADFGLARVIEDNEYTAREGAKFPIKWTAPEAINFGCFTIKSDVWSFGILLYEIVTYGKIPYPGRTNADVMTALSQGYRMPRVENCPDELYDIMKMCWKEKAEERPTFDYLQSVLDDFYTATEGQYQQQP
Chain of Leukocyte tyrosine kinase receptor (Homo sapiens) (P29376 whole entry): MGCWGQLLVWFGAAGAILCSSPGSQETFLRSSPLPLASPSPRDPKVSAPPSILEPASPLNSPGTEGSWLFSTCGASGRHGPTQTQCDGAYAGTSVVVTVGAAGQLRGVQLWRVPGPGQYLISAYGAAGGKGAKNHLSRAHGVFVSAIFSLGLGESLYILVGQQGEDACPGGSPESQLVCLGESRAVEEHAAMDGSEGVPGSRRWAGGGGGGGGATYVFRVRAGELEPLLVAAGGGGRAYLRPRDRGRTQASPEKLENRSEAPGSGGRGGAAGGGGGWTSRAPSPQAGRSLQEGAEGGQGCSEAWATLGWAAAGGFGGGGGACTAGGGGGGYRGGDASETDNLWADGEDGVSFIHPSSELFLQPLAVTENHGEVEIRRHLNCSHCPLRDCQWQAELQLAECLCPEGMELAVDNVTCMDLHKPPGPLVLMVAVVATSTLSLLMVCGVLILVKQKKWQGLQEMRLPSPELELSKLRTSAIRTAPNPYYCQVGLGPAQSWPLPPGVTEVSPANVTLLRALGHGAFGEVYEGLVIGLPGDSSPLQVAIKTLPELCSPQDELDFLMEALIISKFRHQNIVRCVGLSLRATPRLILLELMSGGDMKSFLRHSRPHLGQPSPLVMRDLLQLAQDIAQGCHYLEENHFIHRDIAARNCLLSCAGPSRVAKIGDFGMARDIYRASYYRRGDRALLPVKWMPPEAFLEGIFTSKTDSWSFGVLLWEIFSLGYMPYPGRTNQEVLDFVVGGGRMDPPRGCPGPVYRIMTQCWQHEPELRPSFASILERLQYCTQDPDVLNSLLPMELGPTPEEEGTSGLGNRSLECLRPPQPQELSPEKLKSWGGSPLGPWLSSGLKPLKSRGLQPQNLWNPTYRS
Consider `CCn1cc(-c2ccnc3[nH]ccc23)c(-c2cccc(NC(=O)Nc3ccc(OCc4ccccc4)cc3)c2)n1`, for which the inhibition was -0.91%.
Regarding `Cc1cccc(Nc2ncc(-c3ccccc3)o2)c1`, the inhibition came to 2.88%.
For `Nc1nc(-c2ccc(F)cc2)c(-c2ccc3ncccc3n2)s1`, the inhibition came out at 7.86%.
For `FC(F)(F)c1cccc(-c2nn3ncccc3c2-c2ccnc(Nc3ccc4c(c3)OCCO4)n2)c1`, the inhibition is 1.73%.
Consider `CNC(=O)c1cncc(/C=C/c2ccccc2Cl)c1`, for which the inhibition amounted to 1%.
Take `O=C(O[C@H]1CN[C@H](C#Cc2cc3ncnc(Nc4ccc(Cc5ccccc5)cc4)c3s2)C1)N1CCOCC1`: the inhibition worked out at 0.57%.
Turning to `COc1ccc(-c2nn3ncccc3c2-c2ccnc(Nc3ccc4c(c3)OCCO4)n2)cc1`, the inhibition was 23.5%.
`CCNC(=O)O[C@H]1CN[C@H](C#Cc2cc3ncnc(Nc4ccc(OCc5cccc(F)c5)c(Cl)c4)c3s2)C1`: the inhibition was 2.99%.
With `COc1ccc(-c2oc3ncnc(N)c3c2-c2ccc(NC(=O)Nc3cc(C(F)(F)F)ccc3F)cc2)cc1`, the inhibition stood at 11.2%.
Still for that read-out and setting: the result for `CCn1c(-c2nonc2N)nc2cnc(Oc3cccc(NC(=O)c4ccc(N(C)C)cc4)c3)cc21` reads 0.1%; that for `CCn1c(-c2nonc2N)nc2c(C#CC(C)(C)O)nc(OC[C@H](N)c3ccccc3)cc21`, 17.1%; that for `Fc1ccc(-c2nn3ncccc3c2-c2ccnc(Nc3ccc4c(c3)OCCO4)n2)cc1`, 5.5%.
As for `COc1cccc(-c2c[nH]c3c(N/N=C/c4ccncc4)ncnc23)c1`, the inhibition was 2.09%.
As for `O=C(Nc1n[nH]c2cc(-c3ccc(F)cc3)ccc12)C1CC1`, the inhibition came out at 2.75%.
On to `Clc1ccc(-c2nn3ncccc3c2-c2ccnc(Nc3ccccc3)n2)cc1`, for which the inhibition amounted to 3.81%.
As to `c1ccc(COc2ccc(Nc3ncnc4ccc(-c5ccco5)cc34)cc2)cc1`, the inhibition was 1.92%.
On the same count and under the same terms, for `N#Cc1c(NC(=O)c2ccc(F)cc2)sc2c1CCCC2` the value was 0.33%; for `COc1cc(/C=N/Nc2ncnc3[nH]ncc23)ccc1O`, 12.2%.
On to `Nc1nc(-c2cccc(Cl)c2)c(-c2ccc3ncccc3n2)s1`, for which the inhibition stood at 6.22%.
As to `COc1cc2ncn(-c3cc(OCc4ccccc4C(F)(F)F)c(C(=O)N(C)C)s3)c2cc1OC`, the inhibition amounted to 1.07%.
For the molecule `COC(=O)Nc1nc2ccc(S(=O)(=O)c3ccc(NC(=O)Nc4cc(C(F)(F)F)ccc4F)cc3)cc2[nH]1`, the inhibition turned out to be 0.53%.
As to `COc1ccc(-c2cc3c(N)ncnc3o2)cc1`, the inhibition came to 0.01%.
Regarding `COc1cc(N2CCN(C(C)C)CC2)ccc1Nc1nc(Nc2ccc(F)cc2C(N)=O)c2cc[nH]c2n1`, the inhibition was found to be 96%.
In the case of `CC1=C(C(=O)Nc2cc(Cl)c3[nH]ncc3c2)C(c2ccc(C(F)(F)F)cc2)CC(=O)N1` (stereo unspecified), the inhibition amounted to 3.88%.
Regarding `CC(=O)NCc1cccc(C#Cc2cncnc2Nc2ccc(OCc3cccc(F)c3)c(Cl)c2)c1`, the inhibition amounted to 0.67%.
On to `CCn1c(-c2nonc2N)nc2c(C#CC(C)(C)O)ncc(OC3CCNCC3)c21`, for which the inhibition worked out at 3.06%.
Take `NS(=O)(=O)c1ccc(Nc2ncc(-c3ccccc3)o2)cc1`: the inhibition turned out to be 6.46%.
For `CCCN(CCS(C)(=O)=O)Cc1ccc(-c2ccc3ncnc(Nc4ccc(OCc5cccc(F)c5)c(Cl)c4)c3c2)o1`, the inhibition was determined as 5.18%.
Regarding `CN1CCC(n2cnc(-c3ccc(F)cc3)c2-c2ccnc(Nc3ccccc3)n2)CC1`, the inhibition was 1.97%.
Turning to `COc1ccc(CNC(=O)c2ccc(-c3cc(-c4nnc(C)o4)ccc3C)cc2)cc1`, the inhibition stood at 4.21%.
As for `COc1cc(Nc2nccc(Nc3ccc4c(C)n[nH]c4c3)n2)cc(OC)c1OC`, the inhibition stood at 33.3%.
Consider `CN1CCC(n2cnc(-c3ccc(F)cc3)c2-c2ccnc(N)n2)CC1`, for which the inhibition was 4.69%.
As for `COc1ccc2c(-c3ccnc(Nc4cccc(OC(F)(F)F)c4)n3)cnn2n1`, the inhibition amounted to 4.46%.

A further test has as its target Tyrosine-protein kinase Lyn (Homo sapiens) (UniProt P07948). To be noted: at 0.1 µM.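 Also: mean inhibition of the LYN A splice variant of the kinase.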
As for `CCn1cc(-c2ccnc3[nH]ccc23)c(-c2cccc(NC(=O)Nc3ccc(OCc4ccccc4)cc3)c2)n1`, the inhibition was 5.25%.
For `Cc1cccc(Nc2ncc(-c3ccccc3)o2)c1`, the inhibition was 3.9%.
Regarding `Nc1nc(-c2ccc(F)cc2)c(-c2ccc3ncccc3n2)s1`, the inhibition worked out at 9.43%.
For the molecule `FC(F)(F)c1cccc(-c2nn3ncccc3c2-c2ccnc(Nc3ccc4c(c3)OCCO4)n2)c1`, the inhibition was 7.06%.
Take `CNC(=O)c1cncc(/C=C/c2ccccc2Cl)c1`: the inhibition worked out at 1.6%.
As for `O=C(O[C@H]1CN[C@H](C#Cc2cc3ncnc(Nc4ccc(Cc5ccccc5)cc4)c3s2)C1)N1CCOCC1`, the inhibition is 0.85%.
Consider `COc1ccc(-c2nn3ncccc3c2-c2ccnc(Nc3ccc4c(c3)OCCO4)n2)cc1`, for which the inhibition stood at 13.8%.
In the case of `CCNC(=O)O[C@H]1CN[C@H](C#Cc2cc3ncnc(Nc4ccc(OCc5cccc(F)c5)c(Cl)c4)c3s2)C1`, the inhibition turned out to be 5.67%.
Take `COc1ccc(-c2oc3ncnc(N)c3c2-c2ccc(NC(=O)Nc3cc(C(F)(F)F)ccc3F)cc2)cc1`: the inhibition turned out to be 48.4%.
As for `CCn1c(-c2nonc2N)nc2cnc(Oc3cccc(NC(=O)c4ccc(N(C)C)cc4)c3)cc21`, the inhibition is 1.48%.
`CCn1c(-c2nonc2N)nc2c(C#CC(C)(C)O)nc(OC[C@H](N)c3ccccc3)cc21`: the inhibition came to 4.19%.
Turning to `Fc1ccc(-c2nn3ncccc3c2-c2ccnc(Nc3ccc4c(c3)OCCO4)n2)cc1`, the inhibition came out at 32.5%.
As to `COc1cccc(-c2c[nH]c3c(N/N=C/c4ccncc4)ncnc23)c1`, the inhibition is 40.1%.
For the molecule `O=C(Nc1n[nH]c2cc(-c3ccc(F)cc3)ccc12)C1CC1`, the inhibition is 6.61%.
The same measure, in the same setting: for `Clc1ccc(-c2nn3ncccc3c2-c2ccnc(Nc3ccccc3)n2)cc1` the value was 7.57%; for `c1ccc(COc2ccc(Nc3ncnc4ccc(-c5ccco5)cc34)cc2)cc1`, 1.51%.
As for `N#Cc1c(NC(=O)c2ccc(F)cc2)sc2c1CCCC2`, the inhibition came to 0.87%.
Regarding `COc1cc(/C=N/Nc2ncnc3[nH]ncc23)ccc1O`, the inhibition came to 16.8%.
Consider `Nc1nc(-c2cccc(Cl)c2)c(-c2ccc3ncccc3n2)s1`, for which the inhibition is 7.27%.
Take `COc1cc2ncn(-c3cc(OCc4ccccc4C(F)(F)F)c(C(=O)N(C)C)s3)c2cc1OC`: the inhibition was found to be 0.76%.
On the same count and under the same terms, the result for `COC(=O)Nc1nc2ccc(S(=O)(=O)c3ccc(NC(=O)Nc4cc(C(F)(F)F)ccc4F)cc3)cc2[nH]1` reads 3.86%.
Consider `COc1ccc(-c2cc3c(N)ncnc3o2)cc1`, for which the inhibition is -0.81%.
Consider `COc1cc(N2CCN(C(C)C)CC2)ccc1Nc1nc(Nc2ccc(F)cc2C(N)=O)c2cc[nH]c2n1`, for which the inhibition stood at 2.75%.
As for `CC1=C(C(=O)Nc2cc(Cl)c3[nH]ncc3c2)C(c2ccc(C(F)(F)F)cc2)CC(=O)N1` (stereo unspecified), the inhibition is 5.29%.
Take `CC(=O)NCc1cccc(C#Cc2cncnc2Nc2ccc(OCc3cccc(F)c3)c(Cl)c2)c1`: the inhibition is -0.07%.
As for `CCn1c(-c2nonc2N)nc2c(C#CC(C)(C)O)ncc(OC3CCNCC3)c21`, the inhibition amounted to 4.34%.
The same measure, in the same setting: the result for `NS(=O)(=O)c1ccc(Nc2ncc(-c3ccccc3)o2)cc1` reads 5.4%; that for `CCCN(CCS(C)(=O)=O)Cc1ccc(-c2ccc3ncnc(Nc4ccc(OCc5cccc(F)c5)c(Cl)c4)c3c2)o1`, 4.64%.
As to `CN1CCC(n2cnc(-c3ccc(F)cc3)c2-c2ccnc(Nc3ccccc3)n2)CC1`, the inhibition came to 4.88%.
The same measure, in the same setting: the result for `COc1ccc(CNC(=O)c2ccc(-c3cc(-c4nnc(C)o4)ccc3C)cc2)cc1` reads 4.62%.
The same measure, in the same setting: the result for `COc1cc(Nc2nccc(Nc3ccc4c(C)n[nH]c4c3)n2)cc(OC)c1OC` reads 49.6%.
`CN1CCC(n2cnc(-c3ccc(F)cc3)c2-c2ccnc(N)n2)CC1`: the inhibition amounted to 1.99%.
Consider `COc1ccc2c(-c3ccnc(Nc4cccc(OC(F)(F)F)c4)n3)cnn2n1`, for which the inhibition is 7.95%.

As a reminder, the inhibition is the relative decrease from the control value, in per cent.
